Screening results (PubChem BioAssay)
ARNT-TACC3 inh = disruptors of human ARNT/TACC3 interaction; AlphaScreen His-ARNT PAS-B/GST-TACC3 binding, luminescence; TACC3 fragment carries E629A point mutation; AID 623870; inhibition, % at 9.99 µM; Q9Y6A5; 390,000 compounds, 0.66% hits;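 active = mean inhibition of replicates at least 50% and at least half of replicates each reaching 50%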;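 note: 0% = complete ARNT plus TACC3 wells and 100% = ARNT alone without TACC3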
HIF act = HIF pathway transcriptional activation; U2OS HRE-luciferase reporter, luminescence; normalized: DMSO 0%, desferrioxamine 100%; activation, % at 7.5 µM (by protocol); 300,000 compounds, 0.32% hits;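 active = mean activation of at least 10% of the iron chelator positive control signal, with at least half of replicates also reaching 10%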
HSF1 activator = increases HSF-1 driven luciferase reporter signal; AID 504408; activation, % at 9 µM; 300,000 compounds, 1.7% hits; NIH3T3-HGL HSF-1 luciferase reporter, MG132, 8 h; 100% = twice DMSO control signal;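 active = mean replicate activation of at least 50% with a set share of replicates each reaching 50%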;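 note: 0% = median of the neutral control wells and 100% = twice that signal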
HSP90 inh = inhibitors of HSP90 luciferase refolding in rabbit reticulocyte lysate; 290,000 compounds, 0.91% hits; luciferase refolding luminescence, 3 h; AID 1789; inhibition, % at 5.6 µM;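 active = inhibition above the screen-wide mean plus 3 SD, computed separately per campaign, cut at about 16% in these data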;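 note: 0% = DMSO wells and 100% = 60 µM geldanamycin wells; inhibitors lower the luminescence because luciferase stays unfolded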
HSF1 inhib = HSF1 inhibition; activity change, negative = inhibition, % at 7.5 µM (by protocol); NIH3T3-HGL HSE-luciferase, MG132-induced, luminescence 8 h; active compounds read low; 300,000 compounds, 0.77% hits;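 active = more than half of replicate wells show activity change below -50%, luminescence cut by over half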;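 note: luciferase reports HSF-1 transcriptional activity via heat shock element; 0% = median of DMSO wells and -100% = zero luminescence signal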
The depositor's hits bear a star; ? = inconclusive; / = no result given. In the library only some 3.1% were active in any assay of this set; here they are far more common.

SMILES	ARNT-TACC3 inh	HIF act	HSF1 activator	HSP90 inh	HSF1 inhib
O=C(Nc1ccc(N2CCCCC2)cc1)c1ccc([N+](=O)[O-])o1	-5	5	91*	5	67
O=[N+]([O-])c1ccccc1-c1nc(-c2ccc(Br)o2)no1	5	2	?	6	19
O=C(NNC(=O)C12CC3CC(CC(C3)C1)C2)c1cnccn1	-4	0	3	-4	-9
NC(=S)N/N=C/c1ccccc1[N+](=O)[O-]	-2	0	-2	3	-10
O=C(Nc1ccccc1O)c1ccc(NS(=O)(=O)c2cccc3cccnc23)cc1	5	127*	-22	0	-17
Cc1ccccc1C(=O)/C(C#N)=N/Nc1c(C)n(C)n(-c2ccccc2)c1=O	57*	0	5	-6	-2
COc1ccc(C(C#N)=C2C=CC(=NO)C=C2)cc1	-4	2	168*	13	118
O=C1S/C(=C/c2ccc(N3CCOCC3)o2)C(=O)N1Cc1ccc(F)cc1	-8	0	155*	1	103
CN1CCSc2ccc(C(=O)Nc3ccc(Cl)cc3)cc21	-3	3	122*	-4	80
O=C(Nc1nc(-c2cc3ccccc3oc2=O)cs1)c1ccc(Br)o1	0	0	66*	1	32
COc1ccc(C(=O)/C=C/c2ccccc2)c(OC)c1	2	4	62*	1	34
COc1cccc(NC(=S)N2CCCC2)c1	-10	1	57*	-4	28
Clc1ccc2c(N/N=C/c3cccc(Br)c3)ccnc2c1	12	-5	28	-4	8
C[C@@H]1CCCCO[C@@H](CN(C)CC2CCCCC2)[C@H](C)CN([C@H](C)CO)C(=O)c2cc(NS(=O)(=O)c3ccccc3)ccc2O1	-2	/	/	/	/
CCOC(=O)N1CCC(=NNc2ccc(S(=O)(=O)N3CCOCC3)cc2[N+](=O)[O-])CC1	-12	0	12	-1	3
O=C(COc1ccccc1)NCCSCc1ccccc1Cl	-5	2	70*	0	39
O=C(NCCN1CCCC1=O)C1CCC(=O)N(CCc2cccc(F)c2)C1 (configuration not stated)	-1	0	7	-4	-1
Cc1ccc(S(=O)(=O)CC(=O)Nc2ccc(S(=O)(=O)Nc3onc(C)c3C)cc2)cc1	20	0	-88	0	-84*
COc1cccc(NC=C2C(=O)OC3(CCCCC3)OC2=O)c1	7	1	59*	7	28
CO[C@@H]1CN(C)C(=O)c2cc(NC(=O)C3CC3)ccc2OC[C@H](C)N(CCC(F)(F)F)C[C@H]1C	1	/	/	/	/
O=[N+]([O-])c1ccc(Nc2ccc(F)cc2)cc1	29	1	-84	1	-81*
Cc1ccc(NC(=O)CCC(=O)N/N=C/c2ccccc2O)cc1	-7	1	35	-4	3
COc1ccc(CNC(=O)C[C@@H]2C[C@@H]3c4cc(NC(=O)CC5CC5)ccc4O[C@@H]3[C@H](CO)O2)cc1	-3	/	/	/	/
COc1ccc(NC(=O)CCCCC#Cc2ccccc2)cc1	-3	0	13	/	2
N#Cc1c(N)c(C#N)c(-c2ccc3c(c2)OCO3)c2c1CCCC2	-8	0	-17	/	2
SMILES	ARNT-TACC3 inh	HIF act	HSF1 activator	HSP90 inh	HSF1 inhib
COc1cc(SC)ccc1C(=O)Nc1ncc(Cl)cc1Cl	-6	2	63*	5	18
COC(=O)c1ccc(N2CCN(C)CC2)c(NC(=O)COc2ccccc2Cl)c1	-2	0	12	0	7
COc1ccc(-c2nc(-c3ccncc3)no2)cc1	5	-1	54*	21*	27
CO[C@@H]1CN(C)C(=O)c2cc(C#N)ccc2OC[C@H]2O[C@@H](CC[C@H]2OC)CCN(C)C(=O)[C@H]1C	-11	/	/	/	/
C[C@H]1CN([C@@H](C)CO)S(=O)(=O)c2ccc(C#CC3CC3)cc2O[C@@H]1CN(C)Cc1ccc(F)cc1	11	/	/	/	/
CC(C)NC(=O)Nc1ccc2c(c1)CC(=O)N([C@@H](C)CO)C[C@@H](C)[C@H](CN(C)Cc1ccncc1)O2	1	/	/	/	/
COc1ccc(-c2[nH]ncc2CN2CCN(C3CCCCC3)C(=O)C2)cc1F	6	0	56*	1	21
COC(=O)C[C@@H]1CC[C@H]2[C@@H](COc3ccc(NS(C)(=O)=O)cc3C(=O)N2C)O1	-6	/	/	/	/
O=C(c1cc(-c2ccc(F)cc2)on1)N1CCCCCC1	-4	0	6	17*	5
CCOC(=O)c1c(C)[nH]c(C)c1C(=O)CSc1nc2ccccc2n1CCC#N	0	0	-3	-7	-5
CCn1nc(C)c(/C=N/NC(=O)c2c[nH]c3ccccc23)c1C	/	2	-76	4	-70*
CCn1c(SCC(=O)c2ccc(Cl)cc2)nnc1-c1ccoc1C	-6	1	75*	1	40
COCC(=O)Nc1ccc2c(c1)[C@H]1C[C@H](CC(=O)NCc3ccccc3)O[C@@H](CO)[C@H]1O2	-3	/	/	/	/
CC(C)NC(=O)N(C)C[C@@H]1Oc2ccc(NC(=O)Cc3cn(C)c4ccccc34)cc2CC(=O)N([C@@H](C)CO)C[C@H]1C	5	/	/	/	/
COCC(=O)Nc1ccc2c(c1)C(=O)N(C)[C@H]1CC[C@H](CC(=O)Nc3ccccc3OC)O[C@@H]1CO2	-3	/	/	/	/
CO[C@H]1CN(C)C(=O)c2cc(NC(C)=O)ccc2OC[C@H](C)N(CC2CCCCC2)C[C@@H]1C	-6	/	/	/	/
Cn1c(CCNC(=O)c2ccco2)nc2cc(NC(=O)C3CCCCC3)ccc21	-2	176*	37	2	19
O=C(/C=C/c1ccc(Cl)cc1)NC(=S)Nc1ccc(CN2CCOCC2)cc1	-8	1	86*	-6	53
O=C(N/N=C\c1c(O)ccc2ccccc12)c1ccc(S(=O)(=O)N2CCCCC2)cc1	1	23*	7	0	-5
O=C(C[C@H]1C[C@H]2c3cc(NC(=O)Cc4ccncc4)ccc3O[C@H]2[C@@H](CO)O1)NCc1ccncc1	-2	/	/	/	/
NS(=O)(=O)c1cccc(NC(=O)COC(=O)Cc2ccc(S(=O)(=O)N3CCCCC3)s2)c1	-9	0	-13	5	-1
COc1ccc(C)cc1NC(=O)C(=O)NNC(=O)COc1ccc(Cl)cc1	1	-2	-88	-3	-85*
O=C(O)c1csc(N/N=C/c2ccc(Br)cc2)n1	1	1	81*	16	39
COc1cccc(Nc2ccc(C(=O)O)cc2N)c1	-5	-19	-69	11	-66*
